In PubChem BioAssay (NCATS):
Results filed as inconclusive are left out. Unmarked numbers belong to inactive results. Activity calls are given as the source filed them. The call rests on the fitted dose curve; in most records, active means well fitted curve in the direction sought with a large enough effect; inconclusive means small, poorly fitted or top-dose-only effect, or another doubt; inactive means no such curve, though single readings can be large; an effect the other way counts as inactive or inconclusive. Where a SMILES comes first, the peptide text is derived from it.

Test system: not listed separately
Assay: P-glycoprotein substrates identified in KB-8-5-11 adenocarcinoma cell line, qHTS therapeutic library screen (AID 1346987); further: nearly all actives have a fitted effect of over 65% in size; on activity change, negative = cytotoxicity: on the % scale 0 is the no-effect control and ±100 the full control effect
Conditions: KB-8-5-11 (P-gp overexpressing) viability, CellTiter-Glo, 72 h; series mostly up to 44.5 µM; activity change, negative = cytotoxicity: at the top concentration
How it was run: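 P-gp-mediated resistance screen: KB-8-5-11 cells treated 72 h with compounds in dose-response. CellTiter-Glo viability.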
For `CCC(=O)N1CCc2cc(OC)c(O)cc2C1`, the “activity change, negative = cytotoxicity” value was 4.69%. In the case of `CC(C)(C)NS(=O)(=O)c1ccc(-c2ccc3[nH]nc(N)c3c2)cc1`, the “activity change, negative = cytotoxicity” value is reported as -2.34%. With `CC1C(O)C(O)C2C(C(=O)OCCc3ccc(O)cc3)=COC(O[C@@H]3O[C@H](CO)[C@@H](O)[C@H](O)[C@H]3O)C12` (some centres undefined) the “activity change, negative = cytotoxicity” value was 1.81% [at 17.3 µM]. In the case of `O=C(/C=C/c1ccc(O)c(O)c1)OC[C@H]1O[C@@H](OC2CCCCC2O)[C@H](O)[C@@H](O)[C@@H]1O` (some centres undefined), the “outcome” value is reported as “inactive [at 17.3 µM]”. In the case of `CC1=CC(=O)CC(C)(C)C1/C=C/C(C)OC1OC(COC2OCC(O)C(O)C2O)C(O)C(O)C1O` (centres undefined), the “activity change, negative = cytotoxicity” value is reported as 7.82% [at 17.3 µM]. With `O=C(O)CCc1ccc(NCc2cccc3c2CCCN3CCOc2ccccc2)cc1F` the “activity change, negative = cytotoxicity” value was 4.86%. With `COc1cc(O)c(C(=O)O)c(CCc2ccccc2)c1` the “outcome” value was “inactive”. For `CC(=O)OC12CC(C)C(OC(=O)c3ccccc3)C1/C=C(/C)C(OC(=O)c1ccccc1)CC(=O)C(C)(C)/C=C/C(C)C2=O` (centres undefined), the “activity change, negative = cytotoxicity” value was -23.9% [at 17.3 µM]. For `C=C1CCC2C(C)(C)CC(O)CC2(C)C1CCC(C)CC(=O)O` (centres undefined), the “activity change, negative = cytotoxicity” value was 6.03%. With `COc1cc([C@@H](O[C@@H]2O[C@H](CO)[C@@H](O)[C@H](O)[C@H]2O)[C@@H]2CO[C@H](c3ccc(O)c(OC)c3)[C@H]2CO)ccc1O` the “activity change, negative = cytotoxicity” value was 5.88% [at 17.3 µM]. With `CC1=C(C)C(=O)OC(C(C)C2C(O)CC3C4C5OC5C5(O)CC(OC6OC(CO)C(OC7OC(C)C(O)C(O)C7O)C(O)C6O)CC(O)C5(C)C4CCC32C)C1` (centres undefined) the “activity change, negative = cytotoxicity” value was 0.543% [at 17.3 µM]. With `COc1cc2c(c(O)c1OC/C=C(\C)CC/C=C(/C)CCC=C(C)C)CN(C(CCC(=O)O)C(=O)O)C2=O` (centres undefined) the “outcome” value was “inactive [at 17.3 µM]”. With `C=CC1(C)C=C2CC[C@H]3[C@@](C)(C(=O)O)CCC[C@]3(C)C2CC1` (some centres undefined) the “activity change, negative = cytotoxicity” value was 8.44%. For `Cc1c(O)cc2c(c1O)COC1(O)CCCOC21` (centres undefined), the “outcome” value was “inactive”. For `COc1cc(CO)ccc1O[C@@H]1O[C@H](CO)[C@@H](O)[C@H](O)[C@H]1O`, the “activity change, negative = cytotoxicity” value was 6.61%. For `C=C1C[C@]23C[C@@]1(O)CC[C@H]2[C@@]12C=C[C@H](O)[C@@](C)(C(=O)O1)[C@H]2[C@@H]3C(=O)O`, the “outcome” value was “inactive”. In the case of `COc1cc(Nc2ccc([N+](=O)[O-])cc2C(=O)O)cc2ccccc12`, the “activity change, negative = cytotoxicity” value is reported as -8.91%. In the case of `COc1cc(/C=C/C(=O)O[C@@H]2C[C@@](O)(C(=O)O)C[C@@H](O)[C@@H]2O)ccc1O`, the “activity change, negative = cytotoxicity” value is reported as 1.07%. For `CC(=O)NC1C(OC2CCC3(C)C(CCC4(C)C3CC=C3C5CC(C)(C)CCC5(C(=O)O)C(O)CC34C)C2(C)C)OC(CO)C(O)C1O` (centres undefined), the “activity change, negative = cytotoxicity” value was -5.63% [at 17.3 µM]. In the case of `CCC/C=C1\OC(=O)C2=C1CCC(O)C2O` (centres undefined), the “outcome” value is reported as “inactive”. With `O=C(/C=C/C=C/c1ccc2c(c1)OCO2)N1CCCCC1` the “activity change, negative = cytotoxicity” value was -16.2%. In the case of `COc1cc(/C=C/c2ccccc2)c(C(=O)O)c(O)c1CC=C(C)C`, the “activity change, negative = cytotoxicity” value is reported as -16.4%. For `C/C=C/C=C/C=C/C(=O)O[C@@H]1[C@@H](OC)C2=C(C(=O)N(C(CCC(=O)O)C(=O)O)C2)[C@@]2(C)CCCC(C)(C)[C@H]12` (some centres undefined), the “activity change, negative = cytotoxicity” value was 0.184% [at 17.3 µM]. With `C/C(=C\CC/C(C)=C/CC[C@]1(C)CCc2cc(O)cc(C)c2O1)CC/C=C(\C)C(=O)O` the “activity change, negative = cytotoxicity” value was 2.58% [at 17.3 µM]. In the case of `C=C1C2CCC3C(CCC4[C@@]3(C)CCC[C@@]4(C)C(=O)O)(C2)[C@@H]1OC(=O)/C(C)=C\C` (some centres undefined), the “activity change, negative = cytotoxicity” value is reported as 6.59% [at 17.3 µM]. In the case of `COc1cccc(CNc2ccc(S(=O)(=O)Nc3nc4ccccc4s3)cc2)c1O`, the “outcome” value is reported as “inactive”. In the case of `CCOc1nc2c(N)ncnc2n1CC`, the “outcome” value is reported as “inactive”. In the case of `Cc1ccc2[nH]c(=O)c(C3=NN(C(=O)CCC(=O)O)C(c4ccc(Br)cc4)C3)c(-c3ccccc3)c2c1` (centres undefined), the “outcome” value is reported as “inactive”. In the case of `C=C1C2CCC3CC2(CC(O)C2(O)C1CC(OC1OC(CO)C(O)C(O)C1O)C2(C)C)CC3(C)O` (centres undefined), the “outcome” value is reported as “inactive [at 17.3 µM]”. In the case of `COc1ccc([C@H]2OC[C@H]3[C@@H]2CO[C@@H]3c2ccc(O[C@@H]3O[C@H](CO)C(O)[C@H](O)[C@H]3O)c(OC)c2)cc1OC` (some centres undefined), the “activity change, negative = cytotoxicity” value is reported as 7.94% [at 17.3 µM]. With `COc1c(C)c(OCC=C(C)C)cc2c1CNC2=O` the “activity change, negative = cytotoxicity” value was -14.7%. In the case of `CC(=O)NC(Cc1ccccc1)C(=O)NC(C(=O)O)C(C)C` (stereo not drawn) (Ac-Phe-Val-OH; configuration not given here), the “activity change, negative = cytotoxicity” value is reported as 3.63%. With `C[C@@H]1[C@H]2[C@H](O[C@@H]3O[C@H](CO)[C@@H](O)[C@H](O)[C@H]3O)OC=C(C(=O)O)[C@H]2C[C@@H]1OC(=O)/C=C/c1ccc(O)cc1` the “activity change, negative = cytotoxicity” value was 1.41% [at 17.3 µM]. In the case of `CC1(C)CC=C(c2cnc3ccccc3c2)c2cc(C(=O)Nc3ccc(C(=O)O)cc3)ccc21`, the “outcome” value is reported as “inactive”. For `O=C(O)C1(c2ccc(-c3ccc(Cl)c(Cl)c3)c(F)c2)CC1`, the “activity change, negative = cytotoxicity” value was -6.62%. For `C=C1CCC2C(C)(C)CCC[C@]2(C)[C@H]1CC/C(C)=C/C(=O)O` (some centres undefined), the “activity change, negative = cytotoxicity” value was 1.04%. With `Cc1ncc(NC(=O)c2ccc(CN3CCN(C)CC3)c(C(F)(F)F)c2)cc1Nc1nccc(-c2cccnc2)n1` the “outcome” value was “inactive”.

Biological target: Furin (Homo sapiens) (UniProt P09958)
Sequence (P09958 whole entry, looked up): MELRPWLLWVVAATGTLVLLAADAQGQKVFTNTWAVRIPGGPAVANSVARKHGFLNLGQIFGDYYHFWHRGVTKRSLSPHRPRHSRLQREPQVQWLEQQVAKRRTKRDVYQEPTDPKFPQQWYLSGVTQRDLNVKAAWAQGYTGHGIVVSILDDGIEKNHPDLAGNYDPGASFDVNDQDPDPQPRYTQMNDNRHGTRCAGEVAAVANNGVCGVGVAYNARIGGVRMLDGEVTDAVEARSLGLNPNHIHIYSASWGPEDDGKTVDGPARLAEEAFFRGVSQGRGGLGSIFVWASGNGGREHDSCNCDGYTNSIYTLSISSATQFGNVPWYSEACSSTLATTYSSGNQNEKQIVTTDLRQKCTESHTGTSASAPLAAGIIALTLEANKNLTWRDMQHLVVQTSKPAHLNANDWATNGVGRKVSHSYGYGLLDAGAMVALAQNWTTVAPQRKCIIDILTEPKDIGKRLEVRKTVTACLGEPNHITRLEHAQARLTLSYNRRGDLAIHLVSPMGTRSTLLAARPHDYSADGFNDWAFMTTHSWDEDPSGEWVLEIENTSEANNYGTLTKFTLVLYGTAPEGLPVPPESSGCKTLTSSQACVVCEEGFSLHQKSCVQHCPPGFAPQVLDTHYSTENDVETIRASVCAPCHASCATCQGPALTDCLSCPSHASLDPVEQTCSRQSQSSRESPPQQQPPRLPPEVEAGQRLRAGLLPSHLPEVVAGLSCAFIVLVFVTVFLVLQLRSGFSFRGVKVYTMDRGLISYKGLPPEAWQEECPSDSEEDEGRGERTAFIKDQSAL
Assay: Furin counterscreen qHTS for Zika virus inhibitors (AID 1347149); further: nearly all actives have a fitted effect of over 70% in size; further: potency means the concentration at half of the fitted maximal effect;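 on activity change, negative = inhibition: purified recombinant full-length human furin enzyme at 5 nM; fluorescence gain from furin cutting a BOC-RVRR-AMC peptide substrate over 15 min; top concentration of the series differs between compounds; plate controls were no-inhibitor control for no effect and no-enzyme control for full effect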
Conditions: furin enzymatic counterscreen, fluorogenic substrate; series mostly up to 57.5 µM; activity change, negative = inhibition: at the top concentration
How it was run: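 Fluorogenic cleavage of BOC-RVRR-AMC (2 microM final, Km ~15 µM) was monitored (ex 340, em 450 nm) at 37C after 15 min RT preincubation of 5 nM furin with compounds in HEPES pH 7.0 buffer with CaCl2 and Triton X-100. Percent inhibition was fitted to a 4-parameter Hill curve.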
With `CC1C(O)C(O)C2C(C(=O)OCCc3ccc(O)cc3)=COC(O[C@@H]3O[C@H](CO)[C@@H](O)[C@H](O)[C@H]3O)C12` (some centres undefined) the “activity change, negative = inhibition” value was -8.99%. In the case of `CC(=O)OC12CC(C)C(OC(=O)c3ccccc3)C1/C=C(/C)C(OC(=O)c1ccccc1)CC(=O)C(C)(C)/C=C/C(C)C2=O` (centres undefined), the “activity change, negative = inhibition” value is reported as -13.9% [at 36.2 µM]. With `COc1cc2c(c(O)c1OC/C=C(\C)CC/C=C(/C)CCC=C(C)C)CN(C(CCC(=O)O)C(=O)O)C2=O` (centres undefined) the “activity change, negative = inhibition” value was -27.5%. In the case of `C=CC1(C)C=C2CC[C@H]3[C@@](C)(C(=O)O)CCC[C@]3(C)C2CC1` (some centres undefined), the “activity change, negative = inhibition” value is reported as -7.51%. With `COc1cc(Nc2ccc([N+](=O)[O-])cc2C(=O)O)cc2ccccc12` the “activity change, negative = inhibition” value was 29.5%. For `COc1cc(/C=C/c2ccccc2)c(C(=O)O)c(O)c1CC=C(C)C`, the Potency was 19.3 µM (active). For `C/C=C/C=C/C=C/C(=O)O[C@@H]1[C@@H](OC)C2=C(C(=O)N(C(CCC(=O)O)C(=O)O)C2)[C@@]2(C)CCCC(C)(C)[C@H]12` (some centres undefined), the “activity change, negative = inhibition” value was 2.94%. For `O=C(O)CC1CCC(c2ccc(-c3ccc(Nc4ccc(C(F)(F)F)nc4)cn3)cc2)CC1` (centres undefined), the Potency was 78.4 µM (active). In the case of `C/C(=C\CC/C(C)=C/CC[C@]1(C)CCc2cc(O)cc(C)c2O1)CC/C=C(\C)C(=O)O`, the “activity change, negative = inhibition” value is reported as -21.9%. In the case of `C=C1C2CCC3C(CCC4[C@@]3(C)CCC[C@@]4(C)C(=O)O)(C2)[C@@H]1OC(=O)/C(C)=C\C` (some centres undefined), the “activity change, negative = inhibition” value is reported as -0.604%. With `COc1cccc(CNc2ccc(S(=O)(=O)Nc3nc4ccccc4s3)cc2)c1O` the “activity change, negative = inhibition” value was 48.1% [at 114 µM]. For `Cc1ccc2[nH]c(=O)c(C3=NN(C(=O)CCC(=O)O)C(c4ccc(Br)cc4)C3)c(-c3ccccc3)c2c1` (centres undefined), the Potency was 69.8 µM (active). In the case of `C=C1C2CCC3CC2(CC(O)C2(O)C1CC(OC1OC(CO)C(O)C(O)C1O)C2(C)C)CC3(C)O` (centres undefined), the “activity change, negative = inhibition” value is reported as 3.01%. For `CC1(C)CC=C(c2cnc3ccccc3c2)c2cc(C(=O)Nc3ccc(C(=O)O)cc3)ccc21`, the Potency was 44.1 µM (active). In the case of `O=C(O)C1(c2ccc(-c3ccc(Cl)c(Cl)c3)c(F)c2)CC1`, the “activity change, negative = inhibition” value is reported as 5.41% [at 114 µM]. With `C=C1CCC2C(C)(C)CCC[C@]2(C)[C@H]1CC/C(C)=C/C(=O)O` (some centres undefined) the “activity change, negative = inhibition” value was -5.93% [at 114 µM]. In the case of `COc1cc(Nc2nc3ccccc3nc2NS(=O)(=O)c2cccc(NC(=O)c3ccc(C)c(OC)c3)c2)cc(OC)c1`, the “activity change, negative = inhibition” value is reported as 8.31% [at 114 µM].
